# According to PubChem BioAssay (NCI):
# This is part of a sample that, as a whole, favours compounds with a hit. Of some 79,000 tested, about 15% had one in any assay. Unmarked numbers belong to inactive results. Active and inactive are the calls of the source. No stated cut-off is given here; in the data, active means growth inhibition above about 70%; inactive means the rest.
# Experiments:
# [1] = NCI Yeast Anticancer Drug Screen. Data for the rad52 strain (AID 147);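 further: 0% = growth of vehicle-treated control cultures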; conditions: S. cerevisiae rad52 mutant growth inhibition, active compounds read high
# Outline: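 Vehicle-treated cultures served as the reference for growth inhibition of compound-exposed yeast bearing a DNA repair mutation.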
# [2] = NCI Yeast Anticancer Drug Screen. Data for the wt1 strain (AID 149);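 further: 0% = growth of vehicle-treated wt1 cultures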; conditions: S. cerevisiae wt1 strain (SPY 50644) growth inhibition, active compounds read high
# Outline: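 Readout: yeast growth inhibition, normalised to vehicle controls, in the wt1 strain exposed to test compounds.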
# [3] = NCI Yeast Anticancer Drug Screen. Data for the rad50EPP+ strain (AID 151);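 further: 0% = growth of vehicle-treated control cultures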; conditions: S. cerevisiae rad50 mutant strain, active compounds read high
# Outline: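 In this screen, rad50EPP+ yeast were exposed to compounds. Growth inhibition was scored against vehicle-treated controls.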
# [4] = NCI Yeast Anticancer Drug Screen. Data for the mgt1 strain (AID 153); conditions: S. cerevisiae mgt1 mutant growth inhibition, active compounds read high
# Outline: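 mgt1 strain exposed; growth vs vehicle control recorded as inhibition.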
# [5] = NCI Yeast Anticancer Drug Screen. Data for the rad50 strain (AID 155);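 further: 0% = growth of vehicle-only cultures of the same strain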; conditions: S. cerevisiae rad50 strain growth inhibition, active compounds read high
# Outline: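 Compounds were tested on a yeast strain with an engineered DNA damage repair alteration; the reported value is growth inhibition normalised to vehicle treatment.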
# [6] = NCI Yeast Anticancer Drug Screen. Data for the mec2-1 strain (AID 157); conditions: S. cerevisiae mec2-1 strain, active compounds read high
# Outline: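 Vehicle-treated cultures served as reference for growth inhibition of compound-exposed mec2-1 yeast.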
# [7] = NCI Yeast Anticancer Drug Screen. Data for the rad14 strain (AID 159);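 further: 0% = growth of vehicle-treated control cultures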; conditions: S. cerevisiae rad14 strain growth inhibition, active compounds read high
# Outline: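 Compound-treated yeast with a defined DNA-repair lesion; growth inhibition normalised to vehicle-treated cultures.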
# [8] = NCI Yeast Anticancer Drug Screen. Data for the sgs1 mgt1 strain (AID 161);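 further: 0% = growth of cultures given vehicle only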; conditions: S. cerevisiae sgs1 mgt1 strain, active compounds read high
# Outline: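 Inhibition of yeast growth, normalised to vehicle-treated controls, is reported for a strain bearing genetic alterations in DNA damage repair.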
# [9] = NCI Yeast Anticancer Drug Screen. Data for the CLN2oe strain (AID 163);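 further: 0% = growth of vehicle-only control cultures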; conditions: S. cerevisiae CLN2oe strain, active compounds read high
# Outline: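 Inhibition relative to vehicle-treated yeast is reported. Cells: strain with genetic alteration in cell-cycle control, grown with compound.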
# [10] = NCI Yeast Anticancer Drug Screen. Data for the bub3 strain (AID 167); conditions: S. cerevisiae bub3 mutant strain, active compounds read high
# Outline: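 Growth of a checkpoint-deficient yeast mutant is measured after compound exposure. Values represent inhibition relative to vehicle.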
# [11] = NCI Yeast Anticancer Drug Screen. Data for the wt2 strain (AID 169);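 further: 0% = growth of vehicle-treated yeast cultures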; conditions: S. cerevisiae wt2 strain growth inhibition, active compounds read high
# Outline: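 Inhibition of yeast growth was determined after compound treatment, normalised to controls receiving only vehicle.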
# [12] = NCI Yeast Anticancer Drug Screen. Data for the mlh1 strain (AID 171);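 further: 0% = growth of vehicle-treated control cultures of the same strain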; conditions: S. cerevisiae mlh1 strain growth inhibition, active compounds read high
# Outline: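 Vehicle-normalised growth inhibition of a repair- or checkpoint-altered yeast strain following compound treatment.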
# [13] = NCI Yeast Anticancer Drug Screen. Data for the sgs1 strain (AID 173);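 further: 0% = growth of vehicle-only control cultures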; conditions: S. cerevisiae sgs1 mutant, active compounds read high
# Outline: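 Screen format: yeast with repair or checkpoint alterations, compound exposure, growth read relative to vehicle.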
# [14] = NCI Yeast Anticancer Drug Screen. Data for the mlh1 rad18 strain (AID 175); conditions: S. cerevisiae mlh1 rad18 strain growth inhibition, active compounds read high
# Outline: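 Vehicle-treated cultures served as the reference for growth inhibition in a yeast strain carrying DNA damage repair alterations exposed to each compound.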
# [15] = NCI Yeast Anticancer Drug Screen. Data for the rad18 strain (AID 177); conditions: S. cerevisiae rad18 mutant growth inhibition, active compounds read high
# Outline: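 Test articles were incubated with altered yeast defective in DNA damage repair. Results are given as inhibition of growth versus vehicle.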
# [16] = NCI Yeast Anticancer Drug Screen. Data for the cln2 rad14 strain (AID 165);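 further: 0% = growth equal to vehicle treated cultures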; conditions: S. cerevisiae cln2 rad14 strain, active compounds read high
# Outline: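 Each compound was tested on cln2 rad14 yeast. Inhibition of growth was calculated against vehicle-exposed controls.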
# [17] = at 5.0 µM (retest, dose inferred, filed as 0.5)
# [18] = at 50.0 µM (retest, dose inferred, filed as 5.0)
smiles,measurement,setting,value
CC1CCC2(NC1)OC1CC3C4CCC5CC(OC6OC(CO)C(OC7OC(CO)C(O)C(OC8OCC(O)C(O)C8O)C7OC7OC(CO)C(O)C(O)C7O)C(O)C6O)CCC5(C)C4CCC3(C)C1C2C (stereo not drawn),growth inhibition,[1]; at 1.2 µM,30%
same,growth inhibition,[1]; at 3.7 µM,8%
same,growth inhibition,[1]; at 11.0 µM,12%
same,growth inhibition,[1]; at 33.0 µM,0%
same,growth inhibition,[1]; at 100.0 µM,76% (active)
same,growth inhibition,[2]; at 1.2 µM,-6%
same,growth inhibition,[2]; at 3.7 µM,-15%
same,growth inhibition,[2]; at 11.0 µM,-18%
same,growth inhibition,[2]; at 33.0 µM,-17%
same,growth inhibition,[2]; at 100.0 µM,40%
same,growth inhibition,[3]; at 1.2 µM,21%
same,growth inhibition,[3]; at 3.7 µM,3%
same,growth inhibition,[3]; at 11.0 µM,8%
same,growth inhibition,[3]; at 33.0 µM,13%
same,growth inhibition,[3]; at 100.0 µM,27%
same,growth inhibition,[4]; at 1.2 µM,-2%
same,growth inhibition,[4]; at 3.7 µM,-10%
same,growth inhibition,[4]; at 11.0 µM,-11%
same,growth inhibition,[4]; at 33.0 µM,-11%
same,growth inhibition,[4]; at 100.0 µM,44%
same,growth inhibition,[5]; at 1.2 µM,-2%
same,growth inhibition,[5]; at 3.7 µM,-16%
same,growth inhibition,[5]; [17],1%
same,growth inhibition,[5]; at 11.0 µM,-14%
same,growth inhibition,[5]; at 33.0 µM,-6%
same,growth inhibition,[5]; [18],98% (active)
same,growth inhibition,[5]; at 50.0 µM,28.9%
same,growth inhibition,[5]; at 100.0 µM,62%
same,growth inhibition,[6]; at 1.2 µM,13%
same,growth inhibition,[6]; at 3.7 µM,-14%
same,growth inhibition,[6]; [17],13%
same,growth inhibition,[6]; at 11.0 µM,-15%
same,growth inhibition,[6]; at 33.0 µM,2%
same,growth inhibition,[6]; [18],97% (active)
same,growth inhibition,[6]; at 50.0 µM,6.1%
same,growth inhibition,[6]; at 100.0 µM,14%
same,growth inhibition,[7]; at 1.2 µM,18%
same,growth inhibition,[7]; at 3.7 µM,6%
same,growth inhibition,[7]; at 11.0 µM,-5%
same,growth inhibition,[7]; at 33.0 µM,-18%
same,growth inhibition,[7]; at 100.0 µM,77% (active)
same,growth inhibition,[8]; [17],1%
same,growth inhibition,[8]; [18],93% (active)
same,growth inhibition,[8]; at 50.0 µM,-24.1%
same,growth inhibition,[9]; at 1.2 µM,-15%
same,growth inhibition,[9]; at 3.7 µM,-14%
same,growth inhibition,[9]; at 11.0 µM,-10%
same,growth inhibition,[9]; at 33.0 µM,-4%
same,growth inhibition,[9]; at 100.0 µM,46%
same,growth inhibition,[10]; at 1.2 µM,0%
same,growth inhibition,[10]; at 3.7 µM,-19%
same,growth inhibition,[10]; [17],10%
same,growth inhibition,[10]; at 11.0 µM,-27%
same,growth inhibition,[10]; at 33.0 µM,-10%
same,growth inhibition,[10]; [18],74% (active)
same,growth inhibition,[10]; at 50.0 µM,11.1%
same,growth inhibition,[10]; at 100.0 µM,45%
same,growth inhibition,[11]; at 1.2 µM,-7%
same,growth inhibition,[11]; at 3.7 µM,-20%
same,growth inhibition,[11]; at 11.0 µM,-22%
same,growth inhibition,[11]; at 33.0 µM,-11%
same,growth inhibition,[11]; at 100.0 µM,99% (active)
same,growth inhibition,[12]; at 1.2 µM,-4%
same,growth inhibition,[12]; at 3.7 µM,-5%
same,growth inhibition,[12]; at 11.0 µM,-8%
same,growth inhibition,[12]; at 33.0 µM,-12%
same,growth inhibition,[12]; at 100.0 µM,90% (active)
same,growth inhibition,[13]; at 1.2 µM,2%
same,growth inhibition,[13]; at 3.7 µM,0%
same,growth inhibition,[13]; at 11.0 µM,2%
same,growth inhibition,[13]; at 33.0 µM,-4%
same,growth inhibition,[13]; at 100.0 µM,61%
same,growth inhibition,[14]; [17],59%
same,growth inhibition,[14]; [18],97% (active)
same,growth inhibition,[14]; at 50.0 µM,87.6% (active)
same,growth inhibition,[15]; at 1.2 µM,4%
same,growth inhibition,[15]; at 3.7 µM,-19%
same,growth inhibition,[15]; at 11.0 µM,-14%
same,growth inhibition,[15]; at 33.0 µM,-25%
same,growth inhibition,[15]; at 100.0 µM,61%
COC1C(O)C(C)OC(OC2C(Oc3cccc4c(O)c5c(=O)oc6ccc(C)c7c(=O)oc(c34)c5c67)OC(C)C(O)C2O)C1O (stereo not drawn),growth inhibition,[1]; at 1.2 µM,41%
same,growth inhibition,[1]; at 3.7 µM,67%
same,growth inhibition,[1]; at 11.0 µM,85% (active)
same,growth inhibition,[1]; at 33.0 µM,87% (active)
same,growth inhibition,[1]; at 100.0 µM,89% (active)
same,growth inhibition,[2]; at 1.2 µM,6%
same,growth inhibition,[2]; at 3.7 µM,2%
same,growth inhibition,[2]; at 11.0 µM,8%
same,growth inhibition,[2]; at 33.0 µM,17%
same,growth inhibition,[2]; at 100.0 µM,12%
same,growth inhibition,[3]; at 1.2 µM,7%
same,growth inhibition,[3]; at 3.7 µM,22%
same,growth inhibition,[3]; at 11.0 µM,31%
same,growth inhibition,[3]; at 33.0 µM,39%
same,growth inhibition,[3]; at 100.0 µM,35%
same,growth inhibition,[4]; at 1.2 µM,-4%
same,growth inhibition,[4]; at 3.7 µM,7%
same,growth inhibition,[4]; at 11.0 µM,-4%
same,growth inhibition,[4]; at 33.0 µM,25%
same,growth inhibition,[4]; at 100.0 µM,18%
same,growth inhibition,[5]; at 1.2 µM,57%
same,growth inhibition,[5]; at 3.7 µM,78% (active)
same,growth inhibition,[5]; [17],29%
same,growth inhibition,[5]; at 11.0 µM,83% (active)
same,growth inhibition,[5]; at 33.0 µM,84% (active)
same,growth inhibition,[5]; [18],68%
same,growth inhibition,[5]; at 50.0 µM,88% (active)
same,growth inhibition,[5]; at 100.0 µM,84% (active)
same,growth inhibition,[6]; at 1.2 µM,1%
same,growth inhibition,[6]; at 3.7 µM,4%
same,growth inhibition,[6]; [17],25%
same,growth inhibition,[6]; at 11.0 µM,9%
same,growth inhibition,[6]; at 33.0 µM,18%
same,growth inhibition,[6]; [18],15%
same,growth inhibition,[6]; at 50.0 µM,33.8%
same,growth inhibition,[6]; at 100.0 µM,34%
same,growth inhibition,[7]; at 1.2 µM,5%
same,growth inhibition,[7]; at 3.7 µM,9%
same,growth inhibition,[7]; at 11.0 µM,20%
same,growth inhibition,[7]; at 33.0 µM,30%
same,growth inhibition,[7]; at 100.0 µM,32%
same,growth inhibition,[8]; [17],28%
same,growth inhibition,[8]; [18],-2%
same,growth inhibition,[8]; at 50.0 µM,3.65%
same,growth inhibition,[9]; at 1.2 µM,1%
same,growth inhibition,[9]; at 3.7 µM,1%
same,growth inhibition,[9]; at 11.0 µM,9%
same,growth inhibition,[9]; at 33.0 µM,2%
same,growth inhibition,[9]; at 100.0 µM,17%
same,growth inhibition,[16]; [17],19%
same,growth inhibition,[16]; [18],5%
same,growth inhibition,[16]; at 50.0 µM,-3.1%
same,growth inhibition,[10]; at 1.2 µM,-5%
same,growth inhibition,[10]; at 3.7 µM,-3%
same,growth inhibition,[10]; [17],23%
same,growth inhibition,[10]; at 11.0 µM,-1%
same,growth inhibition,[10]; at 33.0 µM,-2%
same,growth inhibition,[10]; [18],-5%
same,growth inhibition,[10]; at 50.0 µM,57.7%
same,growth inhibition,[10]; at 100.0 µM,14%
same,growth inhibition,[12]; at 1.2 µM,0%
same,growth inhibition,[12]; at 3.7 µM,6%
same,growth inhibition,[12]; at 11.0 µM,9%
same,growth inhibition,[12]; at 33.0 µM,17%
same,growth inhibition,[12]; at 100.0 µM,30%
same,growth inhibition,[13]; at 1.2 µM,1%
same,growth inhibition,[13]; at 3.7 µM,4%
same,growth inhibition,[13]; at 11.0 µM,15%
same,growth inhibition,[13]; at 33.0 µM,20%
same,growth inhibition,[13]; at 100.0 µM,22%
same,growth inhibition,[14]; [17],-2%
same,growth inhibition,[14]; [18],-4%
same,growth inhibition,[14]; at 50.0 µM,46.2%
same,growth inhibition,[15]; at 1.2 µM,6%
same,growth inhibition,[15]; at 3.7 µM,3%
same,growth inhibition,[15]; at 11.0 µM,17%
same,growth inhibition,[15]; at 33.0 µM,21%
same,growth inhibition,[15]; at 100.0 µM,16%
